Screening data as filed in PubChem BioAssay.
Shown are actives, neighbours in structure and some others; about 3.4% of the full set was active somewhere.
PKM2 act = activators of human pyruvate kinase M2 | P14618 | purified PKM2, Kinase-Glo ATP luminescence, activation; response scale: 0% is enzyme alone, no compound | Potency, µM (top dose mostly 57.5 µM), for the others: top-dose activation, hits mostly activators | 260,000 tested, 0.34% active | AID 1631; note: % is set by controls: 0 for no effect and ±100 for the full control effect; nearly all actives have a fitted effect of over 55% in size
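hPK-M2, >95% pure; 0.1 mM ADP / 0.5 mM PEP final; imidazole pH7.2 buffer w/ 7 mM MgCl2, 50 mM KCl; 1 h RT; Kinase-Glo lum. Intermediate enzyme activity for dual inhibitor/activator qHTS.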
KAT2A inh = blocks human GCN5L2 histone acetyltransferase; Q92830; Potency, µM (doses to about 58.9 µM), for the others: top-dose activity change, negative = inhibition, most hits filed as inhibitors; GCN5L2 HAT assay, ThioGlo1 CoA-SH fluorescence; 390,000 tested, 0.21% active; note: % is set by controls: 0 for no effect and ±100 for the full control effect
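ThioGlo1-coupled HAT assay: 20nM GCN5L2, 70uM acetyl-CoA, 75uM H3(1-25) peptide, pH 7.5. Fluorescence read at 340/540nm at start and after 20 min at room temperature.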
Mito fusion act = inhibitors of mitochondrial division or activators of mitochondrial fusion. S. cerevisiae fusion-defective mutant growth rescue, CellTiterGlo 48 h. Potency, µM (highest dose often 46.1 µM), for the others: top-dose growth rescue (activation), hits mostly activators. 320,000 tested, 0.23% active; note: % of control where 0% means no effect; nearly all actives have a fitted effect of over 45% in size
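Read-out: ATP-based luminescence (CellTiterGlo, 10 min ambient) reporting growth of fusion-defective ts yeast after 48 hours at 37C on glycerol/ethanol YPEG medium in the presence of compound.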
VDR inhibitor = inhibitors of human vitamin D receptor | P11473 | VDR-SRC2-3 peptide fluorescence polarization, 2 h | Potency, µM, without a hit: max response, negative = inhibition, hits mostly inhibitors | 400,000 tested, 0.93% active | AID 504847; note: % is set by controls: 0 for no effect and ±100 for the full control effect
Target sequence (P11473 whole entry, looked up): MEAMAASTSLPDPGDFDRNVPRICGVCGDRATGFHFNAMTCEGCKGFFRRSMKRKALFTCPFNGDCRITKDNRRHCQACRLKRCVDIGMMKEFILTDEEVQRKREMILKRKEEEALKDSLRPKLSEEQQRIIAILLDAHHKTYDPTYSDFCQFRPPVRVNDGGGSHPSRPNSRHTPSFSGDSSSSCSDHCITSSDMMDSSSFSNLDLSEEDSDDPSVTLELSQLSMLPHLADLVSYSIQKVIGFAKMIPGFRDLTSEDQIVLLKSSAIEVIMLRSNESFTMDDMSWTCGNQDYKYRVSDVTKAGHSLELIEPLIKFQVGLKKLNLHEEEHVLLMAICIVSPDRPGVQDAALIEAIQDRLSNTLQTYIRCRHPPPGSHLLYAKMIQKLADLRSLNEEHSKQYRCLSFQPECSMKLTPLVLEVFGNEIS
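Fluorescence polarization assay measuring small-molecule disruption of VDR binding to the coregulator peptide SRC2-3. Compounds were pin-transferred (23 nl) into the reagent mix and incubated 2 h at room temperature before reading.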
GLS inh = blocks human kidney-isoform glutaminase activity; 410,000 tested, 0.21% active; GLS enzymatic activity, qHTS titration; AID 624170; O94925; Potency, µM (titrated, usually from 45.5 µM), for the others: top-dose activity change, negative = inhibition, most hits filed as inhibitors; note: % is set by controls: 0 for no effect and ±100 for the full control effect
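Coupled fluorescence readout: glutamate oxidase/HRP/Amplex Red detect glutamate formed by hKGA from L-glutamine (1 mM solution added). Buffer 45 mM KH2PO4 pH 8.2, 0.02% Tween-20; reads at t0 and 30 min RT.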
PLK1 PBD block = blocks phosphopeptide binding to human PLK1 polo-box domain; P53350; Plk1 PBD binding of FITC phosphopeptide, fluorescence polarization; Potency, µM, for inactives: max response, negative = inhibition, most hits filed as inhibitors; 360,000 tested, 2.8% active; note: series mostly up to about 57 µM; % is set by controls: 0 for no effect and ±100 for the full control effect; nearly all actives have a fitted effect of over 65% in size
* marks the source's active call; other numbers are inactive results; ? = inconclusive; nt = no result shown; ! = not active in a repeat; [ ] = dose if it differs, or a comment. Calls come from the whole dose curve; as a rule, active = well fitted curve in the direction sought with a large enough effect; inconclusive = small, poorly fitted or top-dose-only effect, or another doubt; inactive = no such curve, though single readings can be large; an effect the other way counts as inactive or inconclusive. Potency is the fitted concentration of half-maximal effect.

SMILES | PKM2 act | KAT2A inh | Mito fusion act | VDR inhibitor | GLS inh | PLK1 PBD block
O=C(c1ccco1)N1CCN(C(=O)c2cc(Cl)nc3ccccc23)CC1 | nt | -9% | -2% | -22% | -5% | -1%
COC(=O)C1=C(C)N(Cc2ccccc2)C(=NCc2ccco2)N[C@H]1c1ccc(Br)cc1 | -1% | nt | -17% | nt | nt | nt
O=C(O)CSc1c(-c2cccs2)[nH]c2ccccc12 | -5% | -1% | 25% | ? | -3% | 27µM*
CCOC(CN=c1nc(N(C)C)ss1)OCC | nt | nt | nt | ? | ? | 6.7µM*
COc1ccc(C#Cc2ccc3c(c2)O[C@H](CN(C)S(=O)(=O)c2ccccc2F)[C@H](C)CN([C@H](C)CO)S3(=O)=O)cc1 | nt | nt | nt | nt | 11% | -3%
CC(CCc1ccccc1)NC(=O)/C=C/c1ccc(F)cc1 (stereo not drawn) | -5% | -1% | 11µM* | nt | nt | nt
Cc1ccc(S(=O)(=O)c2ccc([N+](=O)[O-])cn2)cc1 | nt | 0% | -112% | 25µM* | -11% | ?
O=C(CSc1nnc(SCc2cccc3ccccc23)s1)Nc1ccc(C(=O)O)cc1 | 0% | -2% | 2% | -19% | ? | 24µM*
CC1(c2nnnn2-c2ccc3c(c2)OCCO3)CCC(=O)N1CCCN1CCOCC1 (stereo not drawn) | nt | nt | nt | nt | 4% | 2%
CCOC(=O)c1noc2ncnc(Nc3ccc(F)cc3F)c12 | nt | 1% | nt | 5% | 5% | nt
CCOc1ccc2nc(NC(=O)Cc3cccs3)sc2c1 | -4% | -11% | 6% | -2% | 11% | 30µM*
O=C(CCNc1cccc(F)c1)c1cccc([N+](=O)[O-])c1 | 1% | -11% | 1% | 89µM* | -18% | ?
Cc1cccc(OCCn2c(=S)[nH]c3ccccc32)c1 | -20% | -22% | ? | ? | -6% | 6µM*
CCCC(=O)Nc1cc(C)c(NC(=O)c2ccccn2)cn1 | -17% | ? | 1% | -9% | 14% | ?
O=C(CCNC(=O)c1ccco1)Nc1ccccc1OC(F)F | nt | 4% | 14% | -12% | 5% | -6%
CC1C/C(=C/c2cccn2C)C(=O)/C(=C/c2cccn2C)C1 (stereo not drawn) | -5% | -6% | ? | -9% | 15% | 14%
CCC1CCCCN1S(=O)(=O)c1ccc(NC(=O)c2cccs2)cc1 (stereo not drawn) | 2% | -13% | 16µM* | -1% | -2% | -4%
COc1ccc(-c2nc3cnc(N4CCNCC4)nc3n(-c3ccc(OC)cc3)c2=O)cc1 | nt | -17% | nt | -4% | nt | nt
Cc1ccc(-c2cc(C(=O)NN3CCOCC3)c3cc(Br)ccc3n2)o1 | 24% | -19% | 7% | -22% | 2% | -10%
CCC(c1ccccc1)C(CC)c1cc(O)c(O)c(O)c1 (stereo not drawn) | nt | nt | nt | ? | 11µM* | 6µM*
c1c2c(cc3sc(N4CCOCC4)nc13)OCO2 | -21% | -3% | -4% | ? | 15% | 27µM*
COC(=O)C1=C(C)N(Cc2ccc(OC)cc2)C(=O)/C1=C\c1ccco1 | 4% | ? | 4% | -11% | -3% | 0%
O=C(O)Cc1cccc(-c2cc(CCCCCCc3ccc(O[C@H]4O[C@H](CO)[C@@H](O)[C@H](O)[C@@H]4O)c(-c4cccc(CC(=O)O)c4)c3)ccc2O[C@H]2O[C@H](CO)[C@@H](O)[C@H](O)[C@@H]2O)c1 | nt | nt | nt | nt | 14% | nt
S=c1[nH]c2cnccc2n1Cc1ccccc1 | nt | 10% | -11% | -4% | -1% | ?
CCc1nc2ccc(C(=O)N3CCN(c4cccc(C)c4C)CC3)cc2nc1CC | 3% | -11% | -16% | ? | 6.3µM*! | 27µM*
SMILES | PKM2 act | KAT2A inh | Mito fusion act | VDR inhibitor | GLS inh | PLK1 PBD block
CC[C@@]1(c2ccccc2)C(=O)N(C(=O)OC)N1C(=O)OC | 4% | -1% | 5% | ? | 10% | ?
CCCN1CNc2c(c(=O)[nH]c(=S)n2CCc2ccc(Cl)c(Cl)c2)C1 | nt | nt | nt | -16% | nt | nt
CCOC(=O)C1=C(N)Oc2cc(O)ccc2C1c1ccc(C)cc1 (stereo not drawn) | -2%[11.5 µM] | -5% | -2% | -2% | -9% | -2%
CC(C1CC2CCC1C2)n1c(-c2ccco2)n[nH]c1=S (stereo not drawn) | -12% | -18% | 2% | 79µM* | 11µM* | 30µM*
CC(=O)OC1C=C[C@]2(C)C(CC(OC(C)=O)[C@@]3(C)C4=CC(=O)OC(c5ccoc5)[C@]4(C)CCC23)C1(C)C (stereo partly drawn) | nt | -7% | nt | 56µM* | nt | nt
CC(=O)N1CCN(c2ccc(NCc3cccc4ccccc34)cc2)CC1 | 8% | -27% | -2% | ? | ? | 24µM*
COc1ccc(CCC(=O)O)c(O)c1 | 5% | ? | 6% | -23% | -22% | -5%
COc1ccc(CC(=O)N(C)CC(=O)Nc2ccccc2SC)cc1 | 4% | -1% | -3% | ? | ? | 24µM*
COCCC(=O)N1CCC(Oc2ccc(C(=O)N3CCCCCC3)cc2)CC1 | nt | -3% | 1% | ? | 19% | 11µM*
COc1cc(-c2cc(C(=O)Nc3ccc(S(=O)(=O)Nc4ncccn4)cc3)c3ccccc3n2)cc(OC)c1OC | 5% | -20% | 4% | ? | 12% | 27µM*
CN(C)/C=N/c1nc2nccc(-c3cccc(Cl)c3)n2n1 | nt | -20% | 10% | -25% | -3% | 27µM*
O=C(O)C1CCC(NSc2ccccc2[N+](=O)[O-])CC1 (stereo not drawn) | 21% | -3% | -12% | 28µM* | 5% | 2.4µM*
CCOc1cc(C(c2c(C)[nH][nH]c2=O)c2c(C)[nH][nH]c2=O)cc([N+](=O)[O-])c1O | nt | 1% | -1% | -13% | 23% | -12%
Nc1nc(SCC(=O)Nc2ccc(Br)cc2Br)n[nH]1 | nt | 3% | nt | -8% | 54% | 1%
CCCn1nnnc1NC(=O)c1cc(Cl)ccc1Cl | -1% | -1% | 23% | -9% | -4% | 27µM*
O=c1[nH]nc(SCc2ccccc2)c(=O)[nH]1 | 6% | -1% | 0% | -9% | -1% | -8%
CCn1c(C)c(CS(=O)(=O)c2ccccc2)[nH]c1=O | 10% | -29% | 16% | ? | 30% | 3.4µM*
COc1ccc2c(c1)O[C@H](c1ccc3c(c1)OCO3)[C@@H](OC(=O)NCCOc1ccccc1)C2=O | nt | nt | nt | -2% | nt | nt
CCCC(=O)OC[C@@H](OC(=O)CCC)[C@@H](OC(=O)CCC)[C@H](Cn1c2nc(=O)[nH]c(=O)c-2nc2cc(C)c(C)cc21)OC(=O)CCC | nt | -28% | nt | ? | 3% | nt
CC(C)C[C@@H](CNCC(=O)[C@H](Cc1ccccc1)NC(=O)c1[nH]cnc1C(=O)N[C@H](CN)CC(C)C)NC(=O)c1nc[nH]c1C(=O)N[C@@H](CC(=O)O)C(=O)O | nt | nt | nt | ? | 13µM* | 34µM*
Cc1ccc(CSc2nnc(SCC(=O)N/N=C/c3c[nH]c4ccccc34)s2)cc1 | 25µM* | -13% | -3% | -2% | 75% | -27%
CC(C)(C)NS(=O)(=O)c1ccc(C(=O)Nc2ccc3c(c2)OCO3)cc1 | -6% | -6% | 35µM* | -21% | -4% | 7%
